These results are taken from PubChem BioAssay.

A short description of test [1]: Wnt pathway potentiators raising nuclear beta-catenin – imaging, WNT3A-conditioned medium, mouse C2C12, NPC library, primary screen (AID 1117326; in the data active means nuclear beta-catenin stimulation mostly above about 4.2%, no sharp cut-off; inactive means mostly below about 10%; further: reference of the scale not given here). Conditions: stronger effect = higher value.
Test [2] can be described thus: stimulators of insulin release from INS-1E, primary screen, cell-based, 5 mM glucose, NPC library (AID 1117329;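 active means compound raises insulin release from rat beta cells at 5 mM glucose, no numeric limit stated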; further: reference of the scale not given here). Conditions: rat INS-1E insulin secretion, at 10 µM, stronger effect = higher value.
Test [3] is described as follows: growth inhibition of GSK3B-pretreated HCT116 cells – cell-based, CellTiter-Glo, 0.2 to 20 µM (AID 1117336;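 active means compounds lowering colon cancer cell viability after pretreatment blocking the GSK3B kinase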). Conditions: HCT116 viability after GSK3B inhibitor, at 20 µM, stronger effect = higher value.
Test [4] in a line: inhibition of endothelial tube formation, primary screen, imaging, VEGF stimulated, CD31 staining, tube area, NPC library (AID 1117340;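 active means compound that reduces growth-factor-driven endothelial tube area in a mixed cell culture, no cutoff stated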). The settings on record: VEGF-stimulated ADSC/ECFC co-culture, at 10 µM, stronger effect = higher value.
Test [5] can be described thus: GLP1 release stimulators, primary, NCI-H716, NPC library (AID 1117341;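 active means compound raises GLP1 secretion from the human gut endocrine cells, with no numeric limit stated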; further: reference of the scale not given here). The settings on record: NCI-H716 cells, at 10 µM, stronger effect = higher value.
Test [6] in a line: HCT116 colon cancer cell growth inhibition, primary screen, CellTiter-Glo luminescence, NPC library (AID 1117342). Conditions: at 20 µM (top of the series). Background: Cellular ATP, detected with luciferase, serves as a proxy for viable cell number.
The nature of test [7]: reduced SW480 viability measured with CellTiter-Glo, NPC library, primary (AID 1117343;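 active means compounds that lower viability of the colon cancer cells in the luminescence readout, with no numeric limit stated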). The settings on record: CellTiter-Glo luminescence; at 20 µM (top of the series).
A short description of test [8]: NPC library primary testing for decreased DLD-1 cell viability via CellTiter-Glo (AID 1117346;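 active means compounds that lower survival of DLD-1 colon cancer cells in the luminescence readout, no cutoff given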). Conditions: DLD-1 viability, CellTiter-Glo luminescence; at 20 µM (top of the series).

Active and inactive are the calls of the source.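 How the source made its calls, unless noted: active means compounds that lower survival of HCT116 colon cancer cells in the luminescence readout, no numeric limit stated; inactive means the rest.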

With `O=C(O)Cc1ccc(CCNS(=O)(=O)c2ccc(Cl)cc2)cc1`, the nuclear beta-catenin stimulation was 0% (inactive) in test [1] (at 10 µM) and 0.1% in test [1] (stimulation, at 2 µM). Also, the insulin secretion stimulation in test [2] is 0.2% (inactive). For the same molecule, the viability decrease in test [3] was -5.1% (inactive). The tube area decrease in test [4] is 3.3% (inactive). The GLP1 secretion stimulation in test [5] was -2.9% (inactive). In addition, the inhibition of viability in test [6] is -4% (inactive). Also, the viability decrease (inhibition) is 1.5% (inactive) in test [7] and -6.1% (inactive) in test [8].

As for `N[C@H](C(=O)O)[C@@H](O)c1ccc(O)c(O)c1`, the nuclear beta-catenin stimulation in test [1] (at 10 µM) was 0.1% (inactive); in test [1] (stimulation, at 2 µM), 0%. Also, the insulin secretion stimulation in test [2] is 11.2% (inactive). Also, the viability decrease in test [3] was 31.7% (inactive). For the same molecule, the tube area decrease in test [4] was 1.4% (inactive). Also, the GLP1 secretion stimulation in test [5] was -4.8% (inactive). Moreover, in test [6], the inhibition of viability is 6.7% (inactive). Moreover, the results for the viability decrease (inhibition) in test [7] and in test [8] were 21.5% (inactive) and 2.8% (inactive), respectively.

Regarding `C/C=C/C=N/NC(=O)c1ccncc1`, the nuclear beta-catenin stimulation in test [1] (at 10 µM) was 0.2% (inactive); in test [1] (stimulation, at 2 µM) it was 0.6%. Further, the insulin secretion stimulation in test [2] is -2.2% (inactive). Further, in test [3], the viability decrease is -6.2% (inactive). Moreover, the tube area decrease in test [4] was 6% (inactive). Moreover, in test [5], the GLP1 secretion stimulation was -0.1% (inactive). For the same molecule, in test [6], the inhibition of viability was 17% (inactive). For the same molecule, the viability decrease (inhibition) is 27.7% (inactive) in test [7] and -3.65% (inactive) in test [8].

Consider `CC(=O)O[C@@H]1C(=O)O[C@@H]2[C@H]1OC(=O)[C@@H]2OC(C)=O`, for which the nuclear beta-catenin stimulation in test [1] (at 10 µM) is 0.6% (inactive); in test [1] (stimulation, at 2 µM), -1.1%. For the same molecule, the insulin secretion stimulation in test [2] is 2.4% (inactive). Further, the viability decrease in test [3] was 19.5% (inactive). In addition, the tube area decrease in test [4] is -1% (inactive). The GLP1 secretion stimulation in test [5] is -3.4% (inactive). Also, the inhibition of viability in test [6] is 22.9% (inactive). Besides, the viability decrease (inhibition) in test [7] is 18.7% (inactive); in test [8] it was 4.6% (inactive).

In the case of `Nc1c(NC/C=C\COc2cc(CN3CCCCC3)ccn2)c(=O)c1=O`, the nuclear beta-catenin stimulation in test [1] (at 10 µM) was 0.1% (inactive); in test [1] (stimulation, at 2 µM), -1.1%. Further, the insulin secretion stimulation in test [2] is 0.1% (inactive). The viability decrease in test [3] was 2.9% (inactive). In addition, the tube area decrease in test [4] was 1% (inactive). Also, the GLP1 secretion stimulation in test [5] was 4% (inactive). Further, the inhibition of viability in test [6] was 8.6% (inactive). Also, the values for the viability decrease (inhibition) in test [7] and in test [8] were -4.4% (inactive) and -5% (inactive), respectively.

Consider `N[C@H](Cc1c[nH]c2ccccc12)C(=O)O`, for which the nuclear beta-catenin stimulation is 0.6% (inactive) in test [1] (at 10 µM) and 1% in test [1] (stimulation, at 2 µM). Also, in test [2], the insulin secretion stimulation was 2.7% (inactive). For the same molecule, in test [3], the viability decrease is 6.2% (inactive). For the same molecule, the tube area decrease in test [4] is 1.5% (inactive). Besides, in test [5], the GLP1 secretion stimulation was -2.5% (inactive). Further, the inhibition of viability in test [6] is -1.87% (inactive). Also, the viability decrease (inhibition) is 6.5% (inactive) in test [7] and 1.8% (inactive) in test [8].

With `CC(C)(C)NCC(O)COc1ccccc1OCC1CCCO1` (centres undefined), the nuclear beta-catenin stimulation was -0.3% (inactive) in test [1] (at 10 µM) and 2.1% in test [1] (stimulation, at 2 µM). Further, the insulin secretion stimulation in test [2] is 5.4% (inactive). Moreover, in test [3], the viability decrease is -18.7% (inactive). For the same molecule, the tube area decrease in test [4] was 34.3% (inactive). For the same molecule, the GLP1 secretion stimulation in test [5] was -2.1% (inactive). Further, the inhibition of viability in test [6] was -6.3% (inactive). Besides, the viability decrease (inhibition) was 30% (inactive) in test [7] and -6.9% (inactive) in test [8].

Turning to `CC(C)(C)c1cc(C=O)cc(C(C)(C)C)c1O`, the nuclear beta-catenin stimulation was 2% (inactive) in test [1] (at 10 µM) and 4.1% in test [1] (stimulation, at 2 µM). Further, the insulin secretion stimulation in test [2] was 1.1% (inactive). For the same molecule, in test [3], the viability decrease is 19.1% (inactive). For the same molecule, the tube area decrease in test [4] was 10.5% (inactive). Further, the GLP1 secretion stimulation in test [5] is 0.6% (inactive). Besides, the inhibition of viability in test [6] was 4.5% (inactive). In addition, the viability decrease (inhibition) in test [7] was -22.1% (inactive); in test [8], -10% (inactive).

As for `CCCCCCCC[N+](C)(C)CCCCCCCC`, the nuclear beta-catenin stimulation is -3.8% (inactive) in test [1] (at 10 µM) and 34.4% in test [1] (stimulation, at 2 µM). Besides, the insulin secretion stimulation in test [2] is -3% (inactive). For the same molecule, the viability decrease in test [3] was 99.5% (active). In addition, the tube area decrease in test [4] is 108% (active). In addition, the GLP1 secretion stimulation in test [5] is -2.7% (inactive). Also, the inhibition of viability in test [6] is 99.6% (active). Further, the viability decrease (inhibition) in test [7] was 102% (active); in test [8], 101% (active).

Turning to `CN1CCN(CCC(=O)N2c3ccccc3Sc3ccc(C(F)(F)F)cc32)CC1`, the nuclear beta-catenin stimulation in test [1] (at 10 µM) is 2.3% (inactive); in test [1] (stimulation, at 2 µM), 2.1%. Further, the insulin secretion stimulation in test [2] was 16.1% (inactive). In test [3], the viability decrease was 72.7% (active). Besides, in test [4], the tube area decrease is 19.7% (inactive). Also, in test [5], the GLP1 secretion stimulation was 11.5% (inactive). The inhibition of viability in test [6] is 60% (active). The viability decrease (inhibition) in test [7] is 117% (active); in test [8], 57.8% (active).

For `CCCC(=O)O[C@]1(C(=O)CC)CC[C@H]2[C@@H]3CCC4=CC(=O)CC[C@]4(C)[C@H]3[C@@H](O)C[C@@]21C`, the nuclear beta-catenin stimulation is -0.2% (inactive) in test [1] (at 10 µM) and 1.5% in test [1] (stimulation, at 2 µM). Besides, the insulin secretion stimulation in test [2] is 6.6% (inactive). In addition, in test [3], the viability decrease was 12.1% (inactive). Further, the tube area decrease in test [4] was -2.7% (inactive). Further, the GLP1 secretion stimulation in test [5] is 5.3% (inactive). For the same molecule, in test [6], the inhibition of viability is 18.1% (inactive). Besides, the viability decrease (inhibition) in test [7] was 35.2% (inactive); in test [8] it was 25.5% (inactive).

For the molecule `COc1cc2c(cc1OC)C(C(C(=O)N(CCc1ccc(OC)c(OC)c1OC)CCc1ccc(OC)c(OC)c1OC)c1ccccc1)=NCC2` (centres undefined), the nuclear beta-catenin stimulation was 4.4% (inactive) in test [1] (at 10 µM) and 8.3% in test [1] (stimulation, at 2 µM). In test [2], the insulin secretion stimulation was -0.9% (inactive). The viability decrease in test [3] is 74.1% (active). Moreover, the tube area decrease in test [4] was 20.6% (inactive). In addition, the GLP1 secretion stimulation in test [5] was 4.1% (inactive). In test [6], the inhibition of viability is 83.5% (active). Besides, the viability decrease (inhibition) is 87.9% (active) in test [7] and 69.8% (active) in test [8].

As to `C[N+](C)(CCOc1ccccc1)Cc1cccs1`, the nuclear beta-catenin stimulation is -0.3% (inactive) in test [1] (at 10 µM) and 1.1% in test [1] (stimulation, at 2 µM). Besides, the insulin secretion stimulation in test [2] is 2.65% (inactive). The viability decrease in test [3] is 22.9% (inactive). The tube area decrease in test [4] was -14.7% (inactive). For the same molecule, the GLP1 secretion stimulation in test [5] was -1.6% (inactive). The inhibition of viability in test [6] is 27.5% (inactive). Moreover, the viability decrease (inhibition) in test [7] is -11.3% (inactive); in test [8], 1.8% (inactive).

Consider `OCCCc1ccccc1`, for which the nuclear beta-catenin stimulation was 1.8% (inactive) in test [1] (at 10 µM) and 4.5% in test [1] (stimulation, at 2 µM). Also, in test [2], the insulin secretion stimulation is 3.2% (inactive). Further, in test [3], the viability decrease was 9.55% (inactive). The tube area decrease in test [4] is -11.1% (inactive). In addition, in test [5], the GLP1 secretion stimulation is 4.3% (inactive). The inhibition of viability in test [6] is -1.15% (inactive). For the same molecule, the viability decrease (inhibition) in test [7] was -15.8% (active); in test [8], 7.85% (inactive).

With `C[C@@H](O)[C@H]1C(=O)N2C(C(=O)O)=C([C@H]3CCCO3)S[C@H]12`, the nuclear beta-catenin stimulation was 0.5% (inactive) in test [1] (at 10 µM) and 0.5% in test [1] (stimulation, at 2 µM). Also, the insulin secretion stimulation in test [2] was -1.8% (inactive). Besides, the viability decrease in test [3] was 13.8% (inactive). Further, the tube area decrease in test [4] was -11.6% (inactive). Besides, the GLP1 secretion stimulation in test [5] is 1.1% (inactive). The inhibition of viability in test [6] is 3.4% (inactive). Moreover, the values for the viability decrease (inhibition) in test [7] and in test [8] were 34.6% (inactive) and 11.2% (inactive), respectively.

Consider `O=C1Cc2cc(Cl)ccc2N1`, for which the nuclear beta-catenin stimulation was -0.3% (inactive) in test [1] (at 10 µM) and -1.5% in test [1] (stimulation, at 2 µM). Besides, in test [2], the insulin secretion stimulation is 1% (inactive). The viability decrease in test [3] was 4.9% (inactive). Besides, in test [4], the tube area decrease was 2.8% (inactive). Further, the GLP1 secretion stimulation in test [5] was 3.9% (inactive). Moreover, the inhibition of viability in test [6] is 8.4% (inactive). Also, the results for the viability decrease (inhibition) in test [7] and in test [8] were -9.4% (inactive) and 2.7% (inactive), respectively.
